# From the supplement of paper PMC4466140
# How the values were obtained:
# Assay in all cases: SPOT peptide array binding signal intensity (averaged, normalized) (arbitrary units (background-subtracted, floor 0; scale differs between SH3 domains)); higher = stronger binding of the SH3 domain to the peptide
# [1] = target: AgAbp1
# Method in brief: (§1)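 Peptides were synthetic 15-mers on cellulose membranes, with every cysteine replaced by serine. They were incubated overnight at 4°C with GST-SH3 domains from four yeast species at 10 μg/ml in TBS-based blocking buffer. Binding signal, the replicate-averaged normalized and background-subtracted spot intensity, is in arbitrary units that differ between domains.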
# [2] = target: AgBbc1
# Method in brief: as §1
# [3] = target: AgBem1-D1
# Method in brief: as §1
# [4] = target: AgBzz1-D1
# Method in brief: as §1
# [5] = target: AgBzz1-D2
# Method in brief: as §1
# [6] = target: AgCyk3
# Method in brief: as §1
# [7] = target: AgFus1
# Method in brief: as §1
# [8] = target: AgHof1
# Method in brief: as §1
# [9] = target: AgHse1
# Method in brief: as §1
# [10] = target: AgLsb1
# Method in brief: as §1
# [11] = target: AgLsb4
# Method in brief: as §1
# [12] = target: AgMyo5
# Method in brief: as §1
# [13] = target: AgNbp2
# Method in brief: as §1
# [14] = target: AgRvs167
# Method in brief: as §1
# [15] = target: AgSho1
# Method in brief: as §1
# [16] = target: AgSla1-D1-D2
# Method in brief: as §1
# [17] = target: AgSla1-D3
# Method in brief: as §1
# [18] = target: CaAbp1-D1
# Method in brief: as §1
# [19] = target: CaAbp1-D2
# Method in brief: as §1
# [20] = target: CaBbc1
# Method in brief: as §1
# [21] = target: CaBem1-D1
# Method in brief: as §1
# [22] = target: CaBzz1-D1
# Method in brief: as §1
# [23] = target: CaBzz1-D2
# Method in brief: as §1
# [24] = target: CaCyk3
# Method in brief: as §1
# [25] = target: CaFus1
# Method in brief: as §1
# [26] = target: CaHof1
# Method in brief: as §1
# [27] = target: CaHse1
# Method in brief: as §1
# [28] = target: CaLsb1
# Method in brief: as §1
# [29] = target: CaLsb4
# Method in brief: as §1
# [30] = target: CaMyo5
# Method in brief: as §1
# [31] = target: CaNbp2
# Method in brief: as §1
# [32] = target: CaRvs167
# Method in brief: as §1
# [33] = target: CaRvs167-3
# Method in brief: as §1
# [34] = target: CaSho1
# Method in brief: as §1
# [35] = target: CaSla1-D1-D2
# Method in brief: as §1
# [36] = target: CaSla1-D3
# Method in brief: as §1
# [37] = target: ScAbp1
# Method in brief: as §1
# [38] = target: ScBbc1
# Method in brief: as §1
# [39] = target: ScBem1-D1
# Method in brief: as §1
# [40] = target: ScBzz1-D1
# Method in brief: as §1
# [41] = target: ScBzz1-D2
# Method in brief: as §1
# [42] = target: ScCyk3
# Method in brief: as §1
# [43] = target: ScFus1
# Method in brief: as §1
# [44] = target: ScHof1
# Method in brief: as §1
# [45] = target: ScHse1
# Method in brief: as §1
# [46] = target: ScLsb1
# Method in brief: as §1
# [47] = target: ScLsb2
# Method in brief: as §1
# [48] = target: ScLsb3
# Method in brief: as §1
# [49] = target: ScLsb4
# Method in brief: as §1
# [50] = target: ScMyo3
# Method in brief: as §1
# [51] = target: ScMyo5
# Method in brief: as §1
# [52] = target: ScNbp2
# Method in brief: as §1
# [53] = target: ScPex13
# Method in brief: as §1
# [54] = target: ScRvs167
# Method in brief: as §1
# [55] = target: ScSho1
# Method in brief: as §1
# [56] = target: ScSla1-D1-D2
# Method in brief: as §1
# [57] = target: ScSla1-D3
# Method in brief: as §1
# [58] = target: SpAbp1-D1
# Method in brief: as §1
# [59] = target: SpBbc1
# Method in brief: as §1
# [60] = target: SpBzz1-D1
# Method in brief: as §1
# [61] = target: SpBzz1-D2
# Method in brief: as §1
# [62] = target: SpCyk3
# Method in brief: as §1
# [63] = target: SpHof1
# Method in brief: as §1
# [64] = target: SpHof1-2
# Method in brief: as §1
# [65] = target: SpHof1-3
# Method in brief: as §1
# [66] = target: SpHse1
# Method in brief: as §1
# [67] = target: SpLsb1
# Method in brief: as §1
# [68] = target: SpLsb4
# Method in brief: as §1
# [69] = target: SpMyo1
# Method in brief: as §1
# [70] = target: SpNbp2
# Method in brief: as §1
# [71] = target: SpPex13
# Method in brief: as §1
# [72] = target: SpRvs167
# Method in brief: as §1
# [73] = target: SpSla1-D1-D2
# Method in brief: as §1
# [74] = target: SpSla1-D3
# Method in brief: as §1
binder,measurement,setting,value
NVLRKILEIPLHSFS,SPOT peptide array binding signal intensity,[1],4
same,SPOT peptide array binding signal intensity,[2],≤ 0
same,SPOT peptide array binding signal intensity,[3],≤ 0
same,SPOT peptide array binding signal intensity,[4],5.5
same,SPOT peptide array binding signal intensity,[5],24.5
same,SPOT peptide array binding signal intensity,[6],≤ 0
same,SPOT peptide array binding signal intensity,[7],29.5
same,SPOT peptide array binding signal intensity,[8],≤ 0
same,SPOT peptide array binding signal intensity,[9],2570
same,SPOT peptide array binding signal intensity,[10],2
same,SPOT peptide array binding signal intensity,[11],16
same,SPOT peptide array binding signal intensity,[12],≤ 0
same,SPOT peptide array binding signal intensity,[13],≤ 0
same,SPOT peptide array binding signal intensity,[14],1
same,SPOT peptide array binding signal intensity,[15],≤ 0
same,SPOT peptide array binding signal intensity,[16],≤ 0
same,SPOT peptide array binding signal intensity,[17],2
same,SPOT peptide array binding signal intensity,[18],≤ 0
same,SPOT peptide array binding signal intensity,[19],≤ 0
same,SPOT peptide array binding signal intensity,[20],≤ 0
same,SPOT peptide array binding signal intensity,[21],≤ 0
same,SPOT peptide array binding signal intensity,[22],≤ 0
same,SPOT peptide array binding signal intensity,[23],≤ 0
same,SPOT peptide array binding signal intensity,[24],≤ 0
same,SPOT peptide array binding signal intensity,[25],1150
same,SPOT peptide array binding signal intensity,[26],≤ 0
same,SPOT peptide array binding signal intensity,[27],7
same,SPOT peptide array binding signal intensity,[28],6
same,SPOT peptide array binding signal intensity,[29],≤ 0
same,SPOT peptide array binding signal intensity,[30],≤ 0
same,SPOT peptide array binding signal intensity,[31],94.5
same,SPOT peptide array binding signal intensity,[32],≤ 0
same,SPOT peptide array binding signal intensity,[33],7.25
same,SPOT peptide array binding signal intensity,[34],75
same,SPOT peptide array binding signal intensity,[35],≤ 0
same,SPOT peptide array binding signal intensity,[36],≤ 0
same,SPOT peptide array binding signal intensity,[37],2
same,SPOT peptide array binding signal intensity,[38],≤ 0
same,SPOT peptide array binding signal intensity,[39],≤ 0
same,SPOT peptide array binding signal intensity,[40],12
same,SPOT peptide array binding signal intensity,[41],26
same,SPOT peptide array binding signal intensity,[42],31
same,SPOT peptide array binding signal intensity,[43],123
same,SPOT peptide array binding signal intensity,[44],≤ 0
same,SPOT peptide array binding signal intensity,[45],1780
same,SPOT peptide array binding signal intensity,[46],59.8
same,SPOT peptide array binding signal intensity,[47],≤ 0
same,SPOT peptide array binding signal intensity,[48],≤ 0
same,SPOT peptide array binding signal intensity,[49],≤ 0
same,SPOT peptide array binding signal intensity,[50],0.75
same,SPOT peptide array binding signal intensity,[51],≤ 0
same,SPOT peptide array binding signal intensity,[52],9.5
same,SPOT peptide array binding signal intensity,[53],≤ 0
same,SPOT peptide array binding signal intensity,[54],0.833
same,SPOT peptide array binding signal intensity,[55],120
same,SPOT peptide array binding signal intensity,[56],≤ 0
same,SPOT peptide array binding signal intensity,[57],≤ 0
same,SPOT peptide array binding signal intensity,[58],≤ 0
same,SPOT peptide array binding signal intensity,[59],38
same,SPOT peptide array binding signal intensity,[60],≤ 0
same,SPOT peptide array binding signal intensity,[61],≤ 0
same,SPOT peptide array binding signal intensity,[62],0.5
same,SPOT peptide array binding signal intensity,[63],2
same,SPOT peptide array binding signal intensity,[64],≤ 0
same,SPOT peptide array binding signal intensity,[65],591
same,SPOT peptide array binding signal intensity,[66],2430
same,SPOT peptide array binding signal intensity,[67],≤ 0
same,SPOT peptide array binding signal intensity,[68],≤ 0
same,SPOT peptide array binding signal intensity,[69],≤ 0
same,SPOT peptide array binding signal intensity,[70],32.5
same,SPOT peptide array binding signal intensity,[71],2
same,SPOT peptide array binding signal intensity,[72],≤ 0
same,SPOT peptide array binding signal intensity,[73],≤ 0
same,SPOT peptide array binding signal intensity,[74],≤ 0
